RecA splice inh: inhibitors of M. tuberculosis RecA intein splicing. P9WHJ3. cell-free RecA intein splicing, fluorescence. inhibition, % (concentration not given with the values). 0.75% of 290,000 active; in the data active = inhibition above about 30%;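 note: 0% = vehicle wells and 100% = reference inhibitor control wells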
GDH-TPI counter: GDH-TPI coupled enzyme inhibition counter-screen | GDH-TPI coupled enzyme counterscreen, NADH absorbance | inhibition, % at 4.8 µM | 1.2% of 360,000 active | AID 588335;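 note: 0% = DMSO wells and 100% = wells lacking the enzyme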
FBA Mtb inh: inhibits M. tuberculosis FBA enzyme; P9WQA3; purified M. tuberculosis FBA, fluorescence read-out; inhibition, % at 1 µM; 2.3% of 360,000 active; in the data active = inhibition above about 27%;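 note: 0% = vehicle and 100% = reference inhibitor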
Target sequence (P9WQA3 whole entry, looked up): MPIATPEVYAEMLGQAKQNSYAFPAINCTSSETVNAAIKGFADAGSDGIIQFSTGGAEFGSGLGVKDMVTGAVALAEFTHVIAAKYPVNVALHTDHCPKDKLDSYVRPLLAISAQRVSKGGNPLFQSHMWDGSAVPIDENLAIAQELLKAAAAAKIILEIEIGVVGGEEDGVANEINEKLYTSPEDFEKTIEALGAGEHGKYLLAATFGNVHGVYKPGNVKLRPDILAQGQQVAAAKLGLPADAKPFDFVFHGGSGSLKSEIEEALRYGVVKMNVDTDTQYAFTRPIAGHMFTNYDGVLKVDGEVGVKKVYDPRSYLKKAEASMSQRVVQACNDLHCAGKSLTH
CCHFV vOTU inh: CCHFV vOTU protease inhibition. Pep-AMC fluorescence. inhibition, % at 11.5 µM. 0.55% of 370,000 active; note: 0% = vehicle wells with enzyme and 100% = no enzyme wells
DUSP3 inh: blocks human VHR1 dual specificity phosphatase. P51452. inhibition, % at 13.3 µM. 0.52% of 290,000 active. AID 1654. recombinant VHR phosphatase, pNPP absorbance; in the data active = inhibition above about 50%
3CLpro inhibitor: SARS-CoV 3CLpro protease inhibition; recombinant SARS-CoV 3CLpro, quenched FRET peptide cleavage; inhibition, % at 6 µM; 0.14% of 290,000 active; AID 1706; in the data active = inhibition above about 12%
Active calls of the source: *; i = inactive; . = no result shown; + = active, no number. A selection: hits, their analogues and other compounds. The true share with any hit is near 4.7%. Cut-off read from the data, not from the text of the source, unless noted: active = inhibition above about 30%; inactive = the rest.

SMILES	RecA splice inh	GDH-TPI counter	FBA Mtb inh	CCHFV vOTU inh	DUSP3 inh	3CLpro inhibitor
CC(C)(C)c1ccc(-c2csc(NNC3=NCCCCC3)n2)cc1	3	-4	0	-4	55*	-3
O=C(COc1ccccc1[N+](=O)[O-])N(Cc1ccccc1)c1ccccn1	2	1	1	2	14	-3
Cc1oc(-c2ccccc2F)nc1CS(=O)(=O)CC(=O)N1CCN(c2ccccc2)CC1	-1	-3	-2	0	34	-1
NC(=O)C1CCN(C(=O)C2CC(=O)N(Cc3ccccc3)C2)CC1 (stereo unspecified)	.	2	-1	4	.	.
Cc1ccc(S(=O)(=O)c2nnn3c2nc(NCCCN2CCCC2=O)c2ccccc23)cc1C	1	3	31*	9	9	5
O=C(N/N=C/c1ccc(OC(=O)c2ccc([N+](=O)[O-])cc2)cc1)c1cccnc1	-1	2	-1	-5	24	-1
O=C1NC[C@H](CCCCN2C[C@H](Cc3ccc(O)cc3)N(CC3CCCCC3)C(=O)C2=O)N(CCC2CCCCC2)C1=O	.	.	.	15	.	.
CCOC(=O)CC(S(=O)(=O)c1ccccc1)S(=O)(=O)c1ccccc1	.	6	1	-3	.	.
CCn1c(NC(=O)c2cccs2)nc2ccccc21	1	36*	1	-3	41	4
C=CCN1C(C(=O)OC)CN(Cc2cn(CCC3OCCO3)nn2)CCS1(=O)=O (stereo unspecified)	.	.	.	-8	.	.
COc1cc(/C=N/NC(=S)NC2CC3CC2C2C=CCC32)ccc1O (stereo unspecified)	11	37*	1	-6	10	0
COCOc1cc(O)c2c(=O)c(OCOC)c(-c3ccc(OCOC)c(OCOC)c3)oc2c1	2	7	-1	17	.	.
Cc1cc(OC(C)C(=O)NCCc2c[nH]c3ccccc23)c2c(C)cc(=O)oc2c1 (stereo unspecified)	8	5	3	-2	21	2
CN1C(c2ccc(F)cc2)=CS/C1=C(\C#N)c1nnc2n1-c1ccccc1SC2	3	34*	0	-19	29	2
CCN(CC)CCCNc1nc(-n2nc(C)cc2C)nc2sc3c(c12)CC(C)(C)OC3	-2	-2	7	-17	1	1
O=c1oc2ccccc2cc1-c1cn2ccccc2n1	.	30	4	-9	6	3
CSc1ccc(/C=N/n2nnnc2N)cc1	1	43*	18	-20	-16	-1
CCc1ccc2[nH]c(=O)c(CN(CCCN3CCOCC3)C(=O)Nc3ccc(Cl)cc3)cc2c1	6	15	1	8	53*	-6
Cc1ccc(-c2cc(C(=O)n3cnc4ccccc43)c3ccccc3n2)cc1C	10	8	50*	-19	20	-3
N#CC(C(=O)NC1CC1)c1nc2ccccc2nc1N1CCCC1 (stereo unspecified)	-76	20	61*	-32	2	-2
O=C(N/N=C\c1ccc(O)c([N+](=O)[O-])c1)C1COc2ccccc2O1 (stereo unspecified)	-3	70*	-7	7	-11	4
CCOC(=O)C(/C=C(\C#N)C(=O)OCC)=C(/N)N1CCN(c2c(C)cccc2C)CC1	-1	50*	4	-6	24	-1
COc1ccc(/C(C)=N/NC(=O)c2ccc(N(C)C)cc2)cc1	-3	35*	0	11	28	3
COc1ccc(CN2CCNC(=O)C2CC(=O)N(C)Cc2nccs2)c(OC)c1 (stereo unspecified)	1	-2	-2	-4	-2	-1
Cc1ccc(-c2csc(NC(=O)CSC3=NCCS3)n2)cc1	58*	1	1	-5	13	1
SMILES	RecA splice inh	GDH-TPI counter	FBA Mtb inh	CCHFV vOTU inh	DUSP3 inh	3CLpro inhibitor
CC1(C)CC(=O)C=C(Nc2ccc(S(N)(=O)=O)cc2)C1	-1	38*	2	-1	16	1
CC(C)c1cccc(-c2ccc3c(c2)S(=O)(=O)c2cccc(C(=O)O)c2C3=O)c1	.	31*	-2	7	.	.
COc1cccc(/C=C2\CC3(OC(=O)c4ccccc4)CCCN2C3)c1 (stereo unspecified)	.	.	.	7	.	.
Cc1cccc(-c2nnc(-c3ccc(N)cc3)o2)c1	-1	28	16	-3	-23	-2
CCOC(=O)CCC(NC(=O)c1cncc(O)c1)C(=O)OCC (stereo unspecified)	-2	12	15	-3	12	3
CN=C(Nc1cc(C)nn1CCC#N)c1ccccc1	1	12	3	-2	3	-5

Source: PubChem (several laboratories)
